Data from PubChem BioAssay.
Values joined by “and” are separate entries in the source; they are usually repeats but may differ in a detail not shown here. Equal entries are not always repeated. Active and inactive are the calls of the source. No stated cut-off is given here; in the data, active means inhibition above about 80%; inactive means the rest.

Experiment: LFS_MB_1R medulloblastoma cell growth inhibition, synergistic combos for chromothripsis tumors, cisplatin or BGB combos (AID 1671452)
Conditions: LFS_MB_1R medulloblastoma cells, measured here: combination with cisplatin, at 0.5 µM, stronger effect = higher value
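Further: cells exposed for 96 hours before readout.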

SMILES | inhibition
C[C@H]1COc2c(C3(N)CC3)c(F)cc3c(=O)c(C(=O)O)cn1c23 | -26.2%
CCN1CCN(c2cc3c(cc2F)c(=O)c(C(=O)O)cn3C2CC2)CC1 | -5.5%
O=C(O)P(=O)(O)O | -81.2%
CC1CCc2cc(F)cc3c(=O)c(C(=O)O)cn1c23 (stereo not given) | 23.1% and 16.6%
CN(C)/N=N/c1nc[nH]c1C(N)=O | 9.4% and -47.7%
Nc1nc2c(ncn2CCC(CO)CO)c(=O)[nH]1 | -56.8% and -22.6%

Same assay, conditions: LFS_MB_1R medulloblastoma cells, measured here: combination with cisplatin, at 5 µM, stronger effect = higher value

SMILES | inhibition
C[C@H]1COc2c(C3(N)CC3)c(F)cc3c(=O)c(C(=O)O)cn1c23 | -29.7%
CCN1CCN(c2cc3c(cc2F)c(=O)c(C(=O)O)cn3C2CC2)CC1 | -5.5%
O=C(O)P(=O)(O)O | -40.9%
CC1CCc2cc(F)cc3c(=O)c(C(=O)O)cn1c23 (stereo not given) | 7.04% and -25.3%
CN(C)/N=N/c1nc[nH]c1C(N)=O | 3.18% and -94.1%
Nc1nc2c(ncn2CCC(CO)CO)c(=O)[nH]1 | -7.78% and -27.3%

Experiment: HTB85 osteosarcoma cell growth inhibition, synergistic combos for chromothripsis tumors, BGB or cisplatin IC20 combos (AID 1671453);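 further: 0% = vehicle DMSO and 100% = high DMSO killing control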
Conditions: HTB85 osteosarcoma cells, drug combinations, at 0.5 µM, stronger effect = higher value

SMILES | inhibition
C[C@H]1COc2c(C3(N)CC3)c(F)cc3c(=O)c(C(=O)O)cn1c23 | -9.68% (inactive)
CCN1CCN(c2cc3c(cc2F)c(=O)c(C(=O)O)cn3C2CC2)CC1 | 4.78% (inactive)
O=C(O)P(=O)(O)O | -23.4% (inactive)
CC1CCc2cc(F)cc3c(=O)c(C(=O)O)cn1c23 (stereo not given) | -21.3% (inactive) and 5.14% (inactive)
CN(C)/N=N/c1nc[nH]c1C(N)=O | -1.95% (inactive) and -35.1% (inactive)
Nc1nc2c(ncn2CCC(CO)CO)c(=O)[nH]1 | -21.5% (inactive) and -5.99% (inactive)

Same assay, conditions: HTB85 osteosarcoma cells, drug combinations, measured here: with BGB IC20, at 0.5 µM, stronger effect = higher value

SMILES | inhibition
C[C@H]1COc2c(C3(N)CC3)c(F)cc3c(=O)c(C(=O)O)cn1c23 | -30.1%
CCN1CCN(c2cc3c(cc2F)c(=O)c(C(=O)O)cn3C2CC2)CC1 | -19%
O=C(O)P(=O)(O)O | -66.1%
CC1CCc2cc(F)cc3c(=O)c(C(=O)O)cn1c23 (stereo not given) | -53.3% and -0.618%
CN(C)/N=N/c1nc[nH]c1C(N)=O | 3.62% and -33.2%
Nc1nc2c(ncn2CCC(CO)CO)c(=O)[nH]1 | -16.4% and -34.5%

Same assay, conditions: HTB85 osteosarcoma cells, drug combinations, measured here: with BGB IC20, at 5 µM, stronger effect = higher value

SMILES | inhibition
C[C@H]1COc2c(C3(N)CC3)c(F)cc3c(=O)c(C(=O)O)cn1c23 | -48.1%
CCN1CCN(c2cc3c(cc2F)c(=O)c(C(=O)O)cn3C2CC2)CC1 | -4.03%
O=C(O)P(=O)(O)O | -35%
CC1CCc2cc(F)cc3c(=O)c(C(=O)O)cn1c23 (stereo not given) | -33.8% and -1.4%
CN(C)/N=N/c1nc[nH]c1C(N)=O | -31.2% and -31.5%
Nc1nc2c(ncn2CCC(CO)CO)c(=O)[nH]1 | -7.68% and -31%
